Most compounds without a hit are left out; they make up all but 1.4% or so of the library.
Sa RN4220 lethal: S. aureus RN4220 growth inhibition; OD600, 16 h; inhibition, % (test concentration not listed); 330,000 tested, 0.33% active; AID 1259311; in the data active means inhibition above about 85%;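 further: plate controls were untreated cells for no effect and reference antibiotic for full effect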
SSB-PriA inh: K. pneumoniae PriA-SSBct interaction inhibition; inhibition, % at 33 µM; 430,000 tested, 0.6% active; AlphaScreen SSBct-PriA binding, biotinylated peptide; in the data active means inhibition mostly above about 37%, no sharp cut-off; inactive means mostly below about 20%;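 further: plate controls were negative control peptide for no effect and reference peptide for full effect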
Mtb hypoxia inh: reduces hypoxia-regulated biosensor signal in M. tuberculosis; AID 1159583; 300,000 tested, 0.1% active; fluorescence inhibition, % (no concentration beside the values); M. tuberculosis hypoxia-regulated fluorescent reporter, fluorescence; in the data active means fluorescence inhibition mostly above about 23%, no sharp cut-off; inactive means mostly below about 17%
CCHF vOTU inh-1: CCHFV vOTU protease inhibition. Pep-AMC fluorescence. inhibition, % at 11.5 µM. 370,000 tested, 0.55% active. AID 651958; further: 0% = vehicle wells with enzyme and 100% = no enzyme wells
ugtP null kill: kills S. aureus RN4220 lacking UgtP | S. aureus RN4220 ugtP deletion, OD600 growth, 16 h | growth inhibition, % (concentration not given with the values) | 330,000 tested, 0.54% active; in the data active means growth inhibition above about 68%;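 further: plate controls were untreated wells for no effect and antibiotic for full effect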
CCHF vOTU inh-2: confirmation of CCHF virus vOTU protease inhibitors | shares compounds with CCHF vOTU inh-1 | Recombinant CCHFV vOTU, Pep-AMC fluorescence | inhibition, % at 11.5 µM | 1,900 tested, 17% active
* marks the source's active call; other numbers are inactive results; nt = not tested or not shown. Unless noted, no stated cut-off is given here; in the data, active means inhibition above about 30%; inactive means the rest.

SMILES	Sa RN4220 lethal	SSB-PriA inh	Mtb hypoxia inh	CCHF vOTU inh-1	ugtP null kill	CCHF vOTU inh-2
Cc1ccc(/C=C(\CCC(=O)O)c2nc3ccccc3s2)cc1[N+](=O)[O-]	26	1	-1	31*	8	21
CN1CCN(S(=O)(=O)c2cccc(C(=O)Nc3nc(-c4ccccc4)cs3)c2)CC1	4	7	-10	-13	19	nt
CCCCCCCCN1C(=O)[C@H](CC(=O)N2CCN(C(=O)OCC)CC2)C[C@@]2(C(=O)OC)CC(C)(C)CC=C12	nt	nt	nt	32*	nt	22
CCOC(=O)CSc1nc2c(sc(=S)n2-c2ccc(CC)cc2)c(=O)[nH]1	10	10	1	35*	6	23
Cc1cc(C)cc(OC(=O)CCN2C(=O)c3ccccc3C2=O)c1	4	-10	10	-10	84*	nt
O=C(O)CC1S/C(=N/N=C/c2ccc(-c3ccc(Cl)cc3[N+](=O)[O-])o2)NC1=O (centres undefined)	nt	nt	nt	36*	nt	15
Cc1ccc(NC(=O)COC(=O)C2C3CC4OC(=O)C2C4C3)cc1 (centres undefined)	-1	-7	1	40*	7	-22
C=C1C(=O)O[C@@]23C1CCC(C)C2CC[C@@]1(C)OC31 (some centres undefined)	7	nt	25	nt	0	nt
Cc1c(C(=O)O)cccc1-c1ccc(C=O)o1	5	-21	11	36*	2	-19
O=C(O)CN1C(=O)/C(=C\c2cc(Br)ccc2OCc2ccc(F)cc2)SC1=S	5	17	-1	31*	8	25
COc1ccc(NC(=S)Nc2ccccc2)cc1	1	-9	16	-6	10	nt
O=C(Nc1ccc(-c2ccc3nnc(-c4ccccn4)n3n2)cc1)C1CCCC1	nt	-10	nt	nt	nt	nt
CN(C)CCN(C(=O)c1ccccc1)c1nc2ccc(F)cc2s1	nt	-11	nt	nt	nt	nt
O=C1C2=C(c3ccccc31)[N+](=O)[C@@H]1CCCC[C@@H]1N2[O-]	19	15	4	74*	13	27
CCN(C(=O)CCc1cn(CC)c2ccccc12)c1ccc(Oc2cccnc2)cc1	nt	nt	nt	31*	nt	-3
c1ccc(-c2nc(-c3ccncc3)n[nH]2)nc1	2	28	-13	-10	-3	nt
COc1cn(CC(=O)Nc2ccc(F)cc2F)c(CN2CCN(c3ccc(F)cc3)CC2)cc1=O	nt	-13	nt	nt	nt	nt
O=c1c2ccccc2c(C=NC2CCN(Cc3ccccc3)CC2)c(O)n1Cc1ccc2c(c1)OCO2	4	nt	5	31*	-2	-16
CCCCCCn1c(=O)n2n(c1=O)C[C@]1(OC(=O)NCC3CCCCC3)CN(S(=O)(=O)c3ccc(C)cc3)C[C@]1(O)C2	nt	nt	nt	32*	nt	8
CCN(CC)CCCNC1=C(Cl)C(=O)c2ccccc2C1=O	26	2	4	56*	0	56*
CCOC(=O)c1cnc(Cc2ccccc2)[nH]c1=O	4	-14	0	-6	12	nt
COc1ccccc1CNC(=O)C1CCC(CNc2c(N3CCC(C)CC3)c(=O)c2=O)CC1 (centres undefined)	3	-15	-2	31*	1	-6
CC(=O)OCCCNc1cc(SCc2ccco2)c2nonc2c1[N+](=O)[O-]	11	0	10	55*	-12	-18
CN(C)N1C(N)=C(C#N)C(c2ccc(F)cc2)C2=C1CC(C)(C)CC2=O (centres undefined)	-2	7	2	30*	7	-19
CN(Cc1ccco1)C(=O)c1cccc(S(=O)(=O)N2CCN(Cc3ccccc3)CC2)c1	nt	nt	nt	34*	nt	-17
SMILES	Sa RN4220 lethal	SSB-PriA inh	Mtb hypoxia inh	CCHF vOTU inh-1	ugtP null kill	CCHF vOTU inh-2
COc1ccc(-c2nc3cc(C)ccn3c2NC(=O)CCc2ccccc2)cc1	nt	0	nt	nt	nt	nt
CCCCn1c(N)c(N(CC(C)C)C(=O)c2cc3c(s2)CCCCC3)c(=O)[nH]c1=O	3	1	6	1	3	nt
COc1cccc(CNC(=O)CSCc2cnn(-c3ccccc3)c2-n2cccc2)c1	0	-4	13	36*	5	7
CC1(C(=O)Nc2cccc(OC(F)(F)F)c2)Cc2c(-c3cccc(C(F)(F)F)c3)ccnc2O1 (centres undefined)	nt	nt	nt	40*	nt	-4
CCn1c2ccccc2c2cc(NC(=O)c3ccc(S(=O)(=O)N4CC(C)OC(C)C4)cc3)ccc21 (centres undefined)	nt	6	nt	nt	nt	nt
CS(=O)(=O)N1CCCC1C(=O)Nc1c(C(N)=O)oc2ccccc12 (centres undefined)	nt	-12	nt	nt	nt	nt
NC1=C(Br)C(=O)c2ccccc2C1=O	77	6	16	91*	95*	99*
O=[N+]([O-])C(Cl)=CC(=C(N1CCCCC1)N1CCCCC1)[N+](=O)[O-]	23	nt	17	nt	1	nt
CC(=O)c1ccc(NC(=O)COC(=O)C2C3CC4OC(=O)C2C4C3)cc1 (centres undefined)	0	1	11	12	1	nt
CN(CC(=O)Nc1ccc(F)cc1)C(=O)C1CCN(S(=O)(=O)c2ccc3c(c2)OCCO3)CC1	1	-2	4	34*	6	-16
COC(=O)c1cc(-c2ccc(C)s2)[nH]n1	nt	17	nt	nt	nt	nt
CCn1cc(C(=O)O)c(=O)c2cc(F)c(N3CCN(C(=S)NC(=O)c4cccc(F)c4)CC3)cc21	12	-11	16	-13	9	nt
COc1ccccc1C(=O)Nc1nnc(-c2ccc(Br)cc2)o1	nt	-6	nt	nt	nt	nt
Cc1ccc(C(=O)O)cc1N1C(=O)c2cccc3c([N+](=O)[O-])ccc(c23)C1=O	nt	-11	nt	9	nt	nt
Cc1ccc(S(=O)(=O)N2[C@@H](c3ccccc3)C(C(=O)O)=CC[C@H]2c2ccc(C(C)C)cc2)cc1	nt	9	nt	30*	nt	2
CCCCc1c(-c2ccc(F)cc2F)ncn1CCc1ccccc1OC	nt	nt	nt	40*	nt	5
O=C(COc1ccc2c(c1)OCO2)N1CCN(c2ccc3nnc(C4CC4)n3n2)CC1	nt	-6	nt	nt	nt	nt
COc1ccccc1/C=C1\SC(=S)N(CC(=O)NC2CCS(=O)(=O)C2)C1=O (centres undefined)	6	-1	-5	31*	6	0
CC1=NN(c2ccccc2)C(=O)/C1=C/c1ccc(Cl)cc1	5	19	5	89*	11	-27
CC(=NNC(=S)N1CC2CCC(CC2)C1)c1cnccn1	nt	-11	nt	-4	nt	nt
O=C(CSCc1ccccc1)NCCn1ccnc1-c1ccccn1	nt	19	nt	nt	nt	nt
COc1ccc(-c2csc(N(Cc3ccco3)C(=O)c3cccs3)n2)cc1	-6	-6	11	-5	16	nt
Cc1cc2cc(CNC(=S)NC3CCCCC3)ccc2[nH]1	3	12	2	-4	0	nt
CN(C)c1ccc(C=NNC(=O)c2ccccc2Cl)cc1	1	0	7	nt	11	nt
O=C(Cc1ccc(Br)cc1)NCCOc1ccc(-c2cccs2)nn1	nt	4	nt	nt	nt	nt
O=C1/C(=C/c2oc3cc(O)ccc3c2Cl)Oc2cc(O)ccc21	nt	-12	nt	nt	nt	nt
O=S(=O)(Nc1ccccn1)N1CCOCC1	nt	6	nt	nt	nt	nt
Cc1cccc(C)c1NC(=S)Nc1ccc(Cl)c(Cl)c1	19	-14	11	-1	-12	nt
CCOc1cc(C(=O)Nc2ccc(CC(=O)N3CCOCC3)cc2)cc(OCC)c1OCC	nt	-23	nt	nt	nt	nt

Screening results from PubChem BioAssay.
